PubChem BioAssay (NCI)
Compounds without any hit were thinned out: in the full panel of roughly 79,000, 15% have a hit. Activity calls are given as the source filed them. Rule as the data show it: active = growth inhibition above about 70%; inactive = the rest.

Experiments:
[1] = NCI Yeast Anticancer Drug Screen. Data for the rad50 strain (AID 155);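 also: 0% = growth of vehicle-only cultures of the same strain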; conditions: S. cerevisiae rad50 strain growth inhibition, active compounds read high
Outline: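 Relative growth inhibition (compound vs vehicle) was measured in yeast with a defined repair-gene alteration.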

[2] = NCI Yeast Anticancer Drug Screen. Data for the mec2-1 strain (AID 157); conditions: S. cerevisiae mec2-1 strain, active compounds read high
Outline: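 Yeast mec2-1 mutant treated with compound. Readout: growth inhibition vs vehicle controls.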

[3] = NCI Yeast Anticancer Drug Screen. Data for the sgs1 mgt1 strain (AID 161);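 also: 0% = growth of cultures given vehicle only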; conditions: S. cerevisiae sgs1 mgt1 strain, active compounds read high
Outline: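 Genetically altered yeast, compound exposure, growth inhibition relative to vehicle.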

[4] = NCI Yeast Anticancer Drug Screen. Data for the cln2 rad14 strain (AID 165);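 also: 0% = growth equal to vehicle treated cultures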; conditions: S. cerevisiae cln2 rad14 strain, active compounds read high
Outline: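 cln2 rad14 yeast strain; compound exposure; growth inhibition read vs vehicle controls.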

[5] = NCI Yeast Anticancer Drug Screen. Data for the bub3 strain (AID 167); conditions: S. cerevisiae bub3 mutant strain, active compounds read high
Outline: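 Screening used yeast with an engineered genetic alteration affecting cell cycle control. Compound-exposed cultures were compared with vehicle cultures, and reduced growth was taken as inhibition.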

[6] = NCI Yeast Anticancer Drug Screen. Data for the mlh1 rad18 strain (AID 175); conditions: S. cerevisiae mlh1 rad18 strain growth inhibition, active compounds read high
Outline: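 Yeast w/ defined DNA-repair lesions; compound exposure; growth vs vehicle controls → % inhibition.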

[7] = at 5.0 µM (retest, dose inferred, filed as 0.5)
[8] = at 50.0 µM (retest, dose inferred, filed as 5.0)

Measured: growth inhibition

O=C(Cc1ccccc1)NC/C=N/O
inactive: [1]; at 50.0 µM unless noted 26.5% | [2]; at 50.0 µM unless noted -20% | [3]; at 50.0 µM unless noted 10.2% | [4]; at 50.0 µM unless noted -2% | [5]; at 50.0 µM unless noted -43.1%

O=c1oc2ccccc2cc1O
inactive: [1]; at 50.0 µM unless noted -12.2% | [2]; at 50.0 µM unless noted -4.5% | [3]; at 50.0 µM unless noted -6% | [4]; at 50.0 µM unless noted -28.9% | [5]; at 50.0 µM unless noted -18.3%

CC(=O)OC(C)C(=O)NCC(C)O (configuration not stated)
inactive: [1]; [7] -1% | [1]; [8] 3% | [2]; [7] -2% | [2]; [8] 0% | [3]; [7] -2% | [3]; [8] 9% | [4]; [7] -1% | [4]; [8] -7% | [5]; [7] 5% | [5]; [8] 7% | [6]; [7] -33% | [6]; [8] 20%

Cc1cn(C2CC3C(COC(c4ccccc4)N3O)O2)c(=O)[nH]c1=O (configuration not stated)
inactive: [1]; at 50.0 µM unless noted 0.1% | [2]; at 50.0 µM unless noted -8.65% | [3]; at 50.0 µM unless noted 21.2% | [4]; at 50.0 µM unless noted 2.7% | [5]; at 50.0 µM unless noted -2.95%

NN1CCN(CCO)CC1
inactive: [1]; at 50.0 µM unless noted -0.1% | [2]; at 50.0 µM unless noted -39.6% | [3]; at 50.0 µM unless noted -3.3% | [4]; at 50.0 µM unless noted 12.2% | [5]; at 50.0 µM unless noted -4%

Cc1nc2c(n1-c1ccc(Br)cc1)C(=O)c1ccccc1C2=O
inactive: [1]; at 50.0 µM unless noted 33.9% | [2]; at 50.0 µM unless noted -17.9% | [3]; at 50.0 µM unless noted -4.4% | [4]; at 50.0 µM unless noted 12.3% | [5]; at 50.0 µM unless noted -30.2%

CC(O)C(=O)NC1CCCCC1 (configuration not stated)
inactive: [1]; [7] 3% | [1]; [8] 26% | [2]; [7] 1% | [2]; [8] 1% | [3]; [7] 1% | [3]; [8] 12% | [4]; [7] 1% | [4]; [8] 3% | [5]; [7] 2% | [5]; [8] -4% | [6]; [7] 3% | [6]; [8] 17%

C/C(CC(C)C(=O)O)=N/NC(N)=O (configuration not stated)
inactive: [1]; [7] 0% | [1]; [8] 34% | [2]; [7] -8% | [2]; [8] 5% | [3]; [7] 0% | [3]; [8] 40% | [4]; [7] -6% | [4]; [8] -2% | [5]; [7] -1% | [5]; [8] 20% | [6]; [7] -31% | [6]; [8] 43%

CC(C)CCC[C@@H](C)C1CCC2[C@@H]3CCC4C[C@@H](CCC=C(c5cc(Cl)c(O)c(C(=O)O)c5)c5cc(Cl)c(O)c(C(=O)O)c5)CC[C@]4(C)C3CC[C@@]21C (some centres not stated)
inactive: [1]; at 50.0 µM unless noted -26.4% | [2]; at 50.0 µM unless noted -21.9% | [3]; at 50.0 µM unless noted -14.7% | [4]; at 50.0 µM unless noted -41% | [5]; at 50.0 µM unless noted 8.5%

N#CC(C#N)N=Nc1ccc(Cl)cc1
inactive: [1]; [7] 26% | [2]; [7] 18% | [3]; [7] 24% | [4]; [7] 1% | [5]; [7] 9% | [6]; [7] -1%
active: [1]; [8] 83% | [2]; [8] 73% | [3]; [8] 93% | [4]; [8] 73% | [5]; [8] 72% | [6]; [8] 87%

CC(CC=O)CC=O
inactive: [1]; [7] 15% | [2]; [7] 3% | [2]; [8] 32% | [3]; [7] 18% | [4]; [7] 3% | [4]; [8] 31% | [5]; [7] -5% | [5]; [8] -7% | [6]; [7] 16%
active: [1]; [8] 82% | [3]; [8] 78% | [6]; [8] 79%

C/C(=N\NC(N)=O)c1ccc(Br)c2ccccc12
inactive: [1]; at 50.0 µM unless noted -19.1% | [2]; at 50.0 µM unless noted 12.9% | [3]; at 50.0 µM unless noted -3.35% | [4]; at 50.0 µM unless noted 4.05% | [5]; at 50.0 µM unless noted 1.05%

C=C1COC(O)(C2OCOC(C3CC(=O)NC(=O)C3)C2O)C1C (configuration not stated)
active: [1]; at 50.0 µM unless noted 88% | [2]; at 50.0 µM unless noted 91.2% | [3]; at 50.0 µM unless noted 91.5% | [4]; at 50.0 µM unless noted 89.8% | [5]; at 50.0 µM unless noted 89.2%

CC(=O)Nc1ccc(-c2nnc(SCC(=O)Nc3cccc([N+](=O)[O-])c3)o2)cc1
inactive: [1]; at 50.0 µM unless noted -2% | [2]; at 50.0 µM unless noted 5.15% | [3]; at 50.0 µM unless noted 15.6% | [4]; at 50.0 µM unless noted -17.5% | [5]; at 50.0 µM unless noted -10.7%

COc1cccc(C)c1NC(=O)NCCCl
inactive: [1]; at 50.0 µM unless noted 17.6% | [2]; at 50.0 µM unless noted 1.05% | [3]; at 50.0 µM unless noted 13.2% | [4]; at 50.0 µM unless noted -25.2% | [5]; at 50.0 µM unless noted 12.1%

Fc1ccc([I+]c2ccc(F)cc2)cc1
active: [1]; [8] 89% | [3]; [8] 84% | [5]; [8] 90% | [6]; [8] 81%
inactive: [1]; [7] 12% | [2]; [7] 2% | [2]; [8] 43% | [3]; [7] 24% | [4]; [7] 9% | [4]; [8] 32% | [5]; [7] 33% | [6]; [7] 17%

N#CCCC(C#N)(CCC#N)C(N)=O
inactive: [1]; at 50.0 µM unless noted 11.9% | [2]; at 50.0 µM unless noted -18% | [3]; at 50.0 µM unless noted -2.6% | [4]; at 50.0 µM unless noted -49.6% | [5]; at 50.0 µM unless noted 5.2%

CCOC(=O)c1ccc(N/C(C)=C/C(=O)OC)cc1
inactive: [1]; at 50.0 µM unless noted 3.45% | [2]; at 50.0 µM unless noted -8.4% | [3]; at 50.0 µM unless noted 11.2% | [4]; at 50.0 µM unless noted -20.7% | [5]; at 50.0 µM unless noted 1.95%
